Assay results published in PubChem BioAssay (Tox21).
Several values for one entry are separate records, joined by “and”; a condition that tells them apart may be missing. Equal entries are not always repeated. Inconclusive results are not listed. Entries that show only a call come without a potency. Activity calls are given as the source filed them. The call rests on the fitted dose curve; in most records, active means well fitted cell-killing curve with a large enough effect in the repeat runs; inconclusive means weak or mixed curves, or effect the other way; inactive means no such curve, though single readings can be large or run the other way.
Potency means the concentration at half of the fitted maximal effect.

Test: qHTS assay to identify small molecule antagonists of the vitamin D receptor (VDR) signaling pathway - cell viability counter screen (AID 743225); further: nearly all actives have a fitted effect of over 50% in size
Conditions: VDR-bla HEK293T viability, CellTiter-Glo luminescence, 16 h; series mostly up to 61 µM
Description: U.S. Tox21 Program National Center for Advancing Translational Sciences [NCATS] NIH Chemical Genomics Center [NCGC] U.S. Environmental Protection Agency [EPA] National Institutes of Environmental Health Sciences [NIEHS] National Toxicology Program [NTP] U.S. Food and Drug Administration [FDA] Tox21 Assay Overview: The vitamin D receptor (VDR), a member of nuclear hormone receptor superfamily, plays a critical role in calcium homeostasis and bone metabolism. It is also involved in cell differentiation and growth, and thrombogenicity. To identify the compounds that inhibit VDR signaling, the VDR-UAS-bla HEK 293T cell line (Invitrogen, Carlsbad, CA, USA) containing a beta-lactamase reporter gene under the control of an upstream activator sequence (UAS) was used to screen the Tox21 10K compound library. The cytotoxicity of the Tox21 compound library against the VDR-bla cell line was tested in parallel by measuring the cell viability using CellTiter-Glo assay (Promega, Madison, WI) in the same wells.
Tox21 Assay Protocol Summary: VDR-bla cells were dispensed at 2,000 cells/5 uL of assay medium per well into black wall/clear-bottom 1536-well plates using a Multidrop Combi (Thermo Fisher Scientific, Waltham, MA) dispenser. After the assay plates were incubated at a 37C and 5% CO2 for 4 h, 23 nL of compounds dissolved in DMSO, positive controls or DMSO only was transferred to the assay plate by a Pintool station (Kalypsys, San Diego, CA), followed by addition of 1 uL of 1-alpha, 25-Dihydroxy Vitamin D3 (3 nM, final concentration in the wells) using a Bioraptr Flying Reagent Dispenser (FRD) workstation (Beckman Coulter, Indianapolis, IN). The plates were incubated at 37C and 5% CO2 for 16 h, and then 1 uL of LiveBLAzerTM B/G FRET substrate was added using a Bioraptr FRD. The plates were incubated at room temperature for 2 h and fluorescence intensity was measured by an Envision plate reader (PerkinElmer, Shelton, CT). For cell viability readout that measures cytotoxicity, 3 ul/well of CellTiter-Glo reagent was added into the assay plates using a Bioraptr FRD. After 30 min incubation at room temperature, the luminescence intensity in the plates was measured using a ViewLux plate reader (PerkinElmer).
For `C=CCOCC1CO1` (stereo not given), the Potency was “inactive”.
With `C=CCOC(=O)C(C)(C)OC(=O)c1cc(-n2c(=O)cc(C(F)(F)F)n(C)c2=O)ccc1Cl` the Potency was “inactive”.
In the case of `c1ccc2c(c1)-c1cccc3cccc-2c13`, the Potency is reported as “inactive”.
In the case of `CN(C)N`, the Potency is reported as “inactive”.
With `CCC1(C2=NCCN2)Cc2ccccc2O1` (stereo not given) the Potency was “inactive”.
For `CCCN(CCOc1c(Cl)cc(Cl)cc1Cl)C(=O)n1ccnc1`, the Potency was “inactive”.
In the case of `C[N+](C)(C)CCOC(=O)C(O)(c1ccccc1)c1ccccc1`, the Potency is reported as “inactive”.
With `FC(Cl)(Cl)C(F)(Cl)Cl` the Potency was “inactive”.
With `CCC1(CCC(C)C)C(=O)NC(=O)NC1=O` the Potency was “inactive”.
In the case of `O=C(N[C@H]1CN2CCC1CC2)c1ccc2c(c1)OCCO2`, the Potency is reported as “inactive”.
With `Cc1nc(N(C)C)nc(OC(=O)N(C)C)c1C` the Potency was “inactive”.
In the case of `C=CCc1ccc(OC(=O)Cc2ccccc2)c(OC)c1`, the Potency is reported as “inactive”.
For `O=C([O-])c1ccccn1.O=C([O-])c1ccccn1.O=C([O-])c1ccccn1.[Cr+3]`, the Potency was “inactive”.
For `NNCCO`, the Potency was “inactive”.
With `Cc1ccc2c(C)cccc2c1` the Potency was “inactive”.
In the case of `CCCSP(=S)(OCC)Oc1ccc(SC)cc1` (stereo not given), the Potency is reported as “inactive”.
For `COc1ccc2c(c1OC)C(=O)O[C@H]2[C@@H]1c2cc3c(cc2CCN1C)OCO3`, the Potency was “inactive”.
With `CCCCCCCCCCCCCCCl` the Potency was “inactive”.
For `Nc1cccc2ccccc12`, the Potency was “inactive”.
In the case of `CC(C)(c1ccccc1)c1cc(-n2nc3ccccc3n2)c(O)c(C(C)(C)c2ccccc2)c1`, the Potency is reported as “inactive”.
With `O=S(=O)(c1ccccc1)c1ccccc1` the Potency was “inactive”.
With `C[N+](C)(C)CC1CO1` (stereo not given) the Potency was “inactive”.
With `CCCCC(CC)CO[N+](=O)[O-]` (stereo not given) the Potency was “inactive”.
In the case of `[Cl-].[Cl-].[Hg+2]`, the Potency is reported as 1.22 µM (active) and 3.47 µM (active).
With `CN1CC[C@]23c4c5ccc(O)c4O[C@H]2[C@@H](O)CC[C@H]3[C@H]1C5` the Potency was “inactive”.
For `CN1CC[C@]23c4c5ccc(O)c4O[C@H]2[C@@H](O)C=C[C@H]3[C@H]1C5`, the Potency was “inactive”.
With `CCC(C)(C)c1ccc(O)c(C(C)(C)CC)c1` the Potency was 12.2 µM (active) and 19.5 µM (active).
With `CCOP(=S)(OCC)SCSc1cc(Cl)ccc1Cl` the Potency was “inactive”.
In the case of `CCCCCCCCn1sccc1=O`, the Potency is reported as 19.5 µM (active) and 22.9 µM (active).
With `CCCCCBr` the Potency was “inactive”.
With `CCCCC(CC)COC(=O)c1c(Br)c(Br)c(Br)c(Br)c1C(=O)OCC(CC)CCCC` (stereo not given) the Potency was “inactive”.
In the case of `CC[N+]1(C)CCCC(OC(=O)C(O)(c2ccccc2)c2ccccc2)C1` (stereo not given), the Potency is reported as “inactive”.
In the case of `O=C(O)C(Cl)(Cl)Br`, the Potency is reported as “inactive”.
In the case of `O=C1NC(=O)C(=O)C(=O)N1`, the Potency is reported as “inactive”.
For `CCCCCCCCP(=O)(O)O`, the Potency was “inactive”.
In the case of `CCCCCCCCCCCCN(C)C`, the Potency is reported as “inactive”.
With `CC[N+]1(CCOC(=O)C(O)(c2ccccc2)c2ccccc2)CCCCC1` the Potency was “inactive”.
With `Nc1ccc2c(c1)Cc1ccccc1-2` the Potency was “inactive”.
With `N#CC(C#N)=Cc1ccc(O)c(O)c1` the Potency was “inactive”.
In the case of `COc1ccc(C(=O)c2c(C)n(CCN3CCOCC3)c3ccccc23)cc1`, the Potency is reported as “inactive”.
